# Data taken from PubChem BioAssay AID624133 (Broad Institute, 2012).
# The whole screen tested about 1,600 compounds, of which about 1,300 (81%) were called active. The rule behind the calls is not given here. The set was probably picked from earlier hits. Only a sample is shown. Measured potencies and affinities stand elsewhere.
# Assay: non-specific 3'UTR reporter inhibition in Clone20-Shn3RL – cell-based, Renilla luciferase, cherry-picked, counter-screen for Shn3 inhibitor project, dose response (AID 624133);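 note: 0% = neutral control wells and -100% = positive control wells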
# Details: Clone20-Shn3RL cells, Renilla luciferase luminescence, 24 h; at 35 µM (top of the series) unless noted
row,SMILES,"activity change, negative = inhibition"
1,COC(=O)c1ccccc1NC(=S)N(Cc1ccc2c(c1)OCO2)Cc1cc2cc(OC)ccc2[nH]c1=O,200%
2,O=C1S/C(=C\c2ccc(N3CCOCC3)o2)C(=O)N1Cc1c(F)cccc1Cl,400%
3,Cc1cc(C)n(-c2cc(-n3nc(C)cc3C)ncn2)n1,2.38%
4,C[C@@H]1CN([C@H](C)CO)C(=O)c2cc(Br)cnc2O[C@H]1CN(C)C(=O)Cc1ccncc1,83.3%
5,CN1OC[C@@H]2CN[C@H](c3ccc(-c4cc5ccccc5o4)cc3)C[C@@H]21,-25%
6,CN(CC(=O)Nc1cc(S(=O)(=O)N2CCCC2)ccc1Cl)Cc1ccc2c(c1)OCO2,87.5%
7,CC(C)(C)OC(=O)NCc1ccc(CNC(=O)c2nc[nH]c2C(=O)NCc2ccc(CNC(=O)OC(C)(C)C)cc2)cc1,208%
8,Cc1ccc(-n2cc(CNCCCn3ccnc3C)c(-c3ccc(F)cc3)n2)cc1,-91.7%
9,COC(=O)c1cn(NC(=O)c2cc([N+](=O)[O-])ccc2F)c(=O)c2ccccc12,354%
10,CC(C)c1ccc(Oc2cccc3c2S(=O)(=O)N(C2CCCC2)CC(COCc2ccccc2)O3)cc1 (stereo not drawn),273%
11,Cn1cccc1Cc1nnc(SCC(=O)NCCc2ccccc2)n1-c1ccc(F)cc1,275%
12,CCN(CC)S(=O)(=O)c1ccc(N(C)Cc2cccc(OC)c2OC)nc1,-40%
13,CCOC(=O)c1ccc(NC(=O)c2nc[nH]c2C(=O)NCCNC(=O)c2[nH]cnc2C(=O)Nc2ccc(C(=O)OCC)cc2)cc1,47.9%
14,Cc1cccc2c(C(=O)N3CCN(c4ccccn4)CC3)cc(-c3cccc(Br)c3)nc12,-100%
15,COc1ccccc1N1CCN(c2ncc(C(=O)N3CCN(c4cccc(Cl)c4)CC3)c3ccccc23)CC1,66.7%
16,CCOc1cc(C)c(S(=O)(=O)Nc2ccc3cn[nH]c3c2)cc1C,0%
17,Cc1ccc(NC(=O)C2CCCN(S(=O)(=O)c3c(C)noc3C)C2)cc1 (stereo not drawn),-19.4%
18,COc1ccc(C(=O)NCCN(C)C)c2nc3ccccc3cc12,66.5%
19,COc1ccccc1/C=C1\CCCC2=C1Nc1nnnn1C2c1ccccc1OC (stereo not drawn),-110%
20,CCn1c(C)cc(C(=O)COC(=O)c2ccccc2[N+](=O)[O-])c1C,-13.6%
21,COc1ccc(-c2nsc3c(N4CCCCC4C)ncnc23)cc1 (stereo not drawn),-16.7%
22,O=C(CN1C(=O)C2CCCCC2C1=O)NC1CCCc2ccccc21 (stereo not drawn),-10%
23,C[C@@H]1CN([C@@H](C)CO)C(=O)c2cc(NC(=O)Nc3ccc(F)cc3)ccc2O[C@@H]1CN(C)Cc1ccc(Oc2ccccc2)cc1,-20.8%
24,C[C@@H]1CCCCO[C@H](CN(C)Cc2ccccc2)[C@@H](C)CN([C@H](C)CO)C(=O)c2cc(NC(=O)c3ccccc3)ccc2O1,33.3%

row,SMILES,"activity change, negative = inhibition"
1,CN(Cc1ccccc1)C(=O)c1cccc(NC(=O)Cc2ccc([N+](=O)[O-])cc2)c1,230%
2,CC(Oc1ccc(F)cc1)C(=O)N(CCC1=CCCCC1)c1c(N)n(Cc2ccccc2)c(=O)[nH]c1=O (stereo not drawn),-25%
3,COc1ccc2c(CC(=O)OCC(=O)N(C)c3c(N)n(Cc4ccccc4)c(=O)[nH]c3=O)coc2c1,-12.5%
4,COc1ccc(CN2CCC(C(=O)Nc3ccc(Oc4cccnc4)cc3)CC2)c(C)c1C,-75%
5,CC(C)(C)C(=O)Nc1cc(S(=O)(=O)N2CCCCC2)ccc1N1CCCCC1,50%
6,COc1cccc(-c2nc(NC3CCCC3)c3ccccc3n2)c1O,-22.7%
7,COc1ccc(-n2ncc3c(N4CCCCC4)ncnc32)cc1,-75%
8,CCn1cc(CNCc2cn(-c3ccccc3C)nc2-c2ccc(OC)c(F)c2)cn1,150%
9,Cc1ccc(C(=O)Nc2cnc3ccccc3c2)cc1,90%
10,CC(=O)c1cccc(NS(=O)(=O)c2ccc(-c3cnc(C4CC4)o3)cc2)c1,8.33%
11,Cc1cccc(NS(=O)(=O)c2ccc(C3CCCCC3)cc2)c1,0%
12,CCOC(=O)c1[nH]c(C)c(/C(O)=C2\C(=O)C(=O)N(CCCN3CCOCC3)C2c2cccs2)c1C (stereo not drawn),70%
13,O=C(CSc1nnc(Nc2ccccc2)s1)NC1CCS(=O)(=O)C1 (stereo not drawn),20.8%
14,CCOC(=O)c1cn(CC(=O)Nc2cccc(Cl)c2C)nn1,16.7%
15,CCOC(=O)Cn1c(S(=O)(=O)Cc2ccccc2Cl)nc(-c2ccccc2)c1-c1ccccc1,110%
16,CC1(C)CC(=O)c2c(nc(SCC(=O)Nc3nsc(-c4ccccc4)n3)c(C#N)c2-c2ccccc2)C1,16.7%
17,Cc1cccc(C(=O)Nc2ccc(C(=O)/C=C/c3ccncc3)cc2)c1,-100%
18,CCCCN1CC(COCc2ccccc2)Oc2cccc(Oc3ccc(C(C)C)cc3)c2S1(=O)=O (stereo not drawn),37.5%
19,OCCNc1nc(Nc2ccc(Cl)cc2)nc(N2CCCC2)n1,-11.7%
20,OCCCNc1nccc(-c2cc(Nc3cccc(Cl)c3)ncn2)n1,-50%
21,Cc1cc(O)c(C(C)C)cc1C1(c2cc(C(C)C)c(O)cc2C)OC(=O)c2ccccc21,0%
22,Cc1ccccc1C(=O)N1CCN(c2ccc(NC(=O)c3ccc4c(c3)OCCO4)cc2)CC1,-103%
23,O=C(NCCc1ccccc1)c1ccc2c(c1)OCCCO2,22.2%
24,Cc1onc(-c2c(Cl)cccc2Cl)c1C(=O)N[C@@H]1C(=O)N2[C@@H]1SC(C)(C)[C@@H]2C(=O)O,25%
